Screening results: PubChem, Broad Institute
This is a sample that favours compounds with a hit; in the whole collection about 4% have one here.
EWS-Fli inh = EWS/Fli transcriptional activity inhibition; A673 NR0B1-luciferase reporter, viability-normalised; inhibition, % at 12.6 µM; 350,000 compounds, 0.67% hits;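 active = mean inhibition of at least 50% after viability correction, with every replicate also passing that limit; inconclusive = mean reaches 50% but only one of two replicates passes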;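 also: firefly luciferase signal divided by Alamar Blue viability fluorescence both relative to DMSO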
PAX8 inh HTS = PAX8 transcriptional activity inhibition; RMG-I TPO-luciferase reporter, SteadyGlo, 24 h; inhibition, % at 12.6 µM; 360,000 compounds, 1.2% hits;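 active = mean replicate inhibition at least 60% with every replicate also reaching 60%; inconclusive = only one of the two criteria is met; inactive = mean below 60% and not all replicates reaching 60%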;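 also: luciferase light reporting Pax8 driven TPO promoter activity; plate controls were median of neutral control wells for no effect and mitoxantrone controls for full effect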
Wnt act = Wnt/beta-catenin pathway activation | Wnt/beta-catenin reporter cell assay, activator, plate reader | activation, % at 9.35 µM | 300,000 compounds, 1.2% hits; in the data active = activation above about 30%, passing the limit was not always enough; inconclusive = no clear call, values can overlap the other calls;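 also: 0% = neutral control wells and 100% = positive control wells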
MITF act = MITF TRPM1 promoter activation in melanoma cells | activation, % at 12.5 µM | AID 588334 | SK-MEL-5 TRPM1-promoter luciferase, 24 h; % of positive control, neutral wells = 0 | 300,000 compounds, 0.75% hits;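 active = mean activation of at least 80% with every replicate also reaching 80%; inconclusive = mean reaches 80% but some replicate falls short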;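 also: 0% = neutral control wells and 100% = parthenolide positive control wells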
esBAF inh = SWI/SNF esBAF complex inhibition. mouse ES cells, Bmi1-luciferase knock-in reporter, 24 h; 100% = twice the neutral-well signal. reporter increase, % at 12.5 µM. 350,000 compounds, 2% hits; in the data active = activation above about 40%; inconclusive = no clear call, values can overlap the other calls;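 also: 0% = median of the plate's neutral control wells and 100% = double that signal; a rise in the Bmi1 reporter signal indicates esBAF inhibition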
MITF TRPM1 inh = MITF TRPM1 promoter inhibition in SK-MEL-5 cells | SK-MEL-5 TRPM1 promoter luciferase, 24 h | inhibition, % at 12.5 µM | AID 488899 | 330,000 compounds, 0.83% hits;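 active = mean inhibition across replicates of 60% or more, whatever share of single replicates reaches that level; inconclusive = some that reach 60%, reason not given; inactive = mean inhibition across replicates below 60%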
* = called active by the depositor; ? = inconclusive; · = not tested or not shown.

SMILES	EWS-Fli inh	PAX8 inh HTS	Wnt act	MITF act	esBAF inh	MITF TRPM1 inh
Cc1c(Cc2ccccc2)sc(NC(=O)/C=C/c2cccc3ccccc23)c1C(N)=O	60.0*	4.8	-0.5	-8.4	·	5.4
C[C@H]1CN([C@@H](C)CO)S(=O)(=O)c2ccc(/C=C/c3ccccc3)cc2O[C@@H]1CN(C)Cc1cncnc1	25.6	?	·	·	-13.3	·
O=C(NCc1cccs1)c1cc2c(s1)-c1ccccc1OC2	-74.1	-116.2	-1.3	·	67.8*	·
CC(=O)C1=C(O)C(=O)N(CCc2ccccc2)C1c1ccccc1[N+](=O)[O-] (centres undefined)	13.3	122.0*	-1.0	-5.0	·	2.7
C[C@H]1CN([C@@H](C)CO)S(=O)(=O)c2ccc(C3=CCCC3)cc2O[C@@H]1CN(C)C(=O)CN(C)C	2.2	·	·	·	-2.0	·
CC(C)OC(=O)c1ccc(NCc2cc(O)ccc2O)cc1	69.3*	40.1	-10.0	·	·	15.7
O=C(O)C(=O)/C(=C\c1ccsc1)c1ccc2ccccc2n1	-61.8	-71.7	27.4	-4.5	55.7*	-0.7
NC(=O)[C@H]1CC2(CC(c3cccc(NC(=O)CC(c4ccccc4)c4ccccc4)c3)=NO2)CN1C(=O)c1ccccc1C(=O)c1ccccc1 (some centres undefined)	1.2	?	-1.1	-8.6	1.2	13.0
COc1ccccc1CNC(=O)C[C@H]1CC[C@@H]2[C@H](COC[C@@H](O)CN2C(=O)Nc2ccccc2)O1	1.4	12.2	·	·	-2.4	·
COc1ccccc1Oc1ncnc2c1cnn2-c1ccccc1	-84.7	-155.6	9.8	91.1*	73.3*	-93.0
C[C@@H]1CN([C@H](C)CO)C(=O)c2cc(N(C)C)ccc2O[C@@H]1CN(C)S(=O)(=O)c1ccc(F)cc1	-6.3	-22.6	·	·	-4.1	·
Cc1cccnc1Nc1nc(-c2ccc(O)cc2O)cs1	·	·	10.3	49.7	31.1	-50.4
C[C@H](CO)N1C[C@H](C)[C@H](CN(C)Cc2ccncc2)Oc2cc(C#C[C@@H](C)O)ccc2S1(=O)=O	-7.4	·	·	·	-11.0	·
COC(C(=O)C(O)C(C)O)C1Cc2cc3cc(OC4CC(OC5CC(O)C(O)C(C)O5)C(O)C(C)O4)c(C)c(O)c3c(O)c2C(=O)C1OC1CC(OC2CC(OC3CC(O)C(OC)C(C)O3)C(O)C(C)O2)C(O)C(C)O1 (centres undefined)	14.2	99.8*	-24.3	·	·	56.2
CC1Cc2nc(SCC(=O)Nc3ccc4c(c3)OCCO4)n(C)c(=O)c2S1 (centres undefined)	·	·	·	-5.5	8.8	3.8
CCCCC1Cc2[nH]c(=S)[nH]c(=O)c2C(c2ccc3ccccc3c2)O1 (centres undefined)	5.0	9.3	0.2	·	·	·
C[C@@H]1CN([C@@H](C)CO)C(=O)c2cc(NS(=O)(=O)c3ccccc3)ccc2O[C@@H]1CN(C)CC1CC1	-9.2	-6.7	·	·	-1.3	·
O=C(Nc1ccc(N2CCN(C(=O)c3ccc(Cl)cc3)CC2)cc1)c1ccc2c(c1)OCCO2	·	·	8.5	-72.6	-9.7	73.3*
COc1cccc(CNc2nc3cc(-c4ccc(C)cc4)sc3c(=O)n2C)c1OC	-72.3	-16.3	0.3	·	53.8*	·
O=C(/C=C/c1ccc(O)cc1)c1ccccc1	-30.8	-150.1	37.7*	69.2	58.8*	-70.1
O=C(COc1ccc2c(c1)CCC2)Nc1ccccn1	-48.4	-162.7	11.8	-49.5	51.4*	51.0
CC(=O)N(C)C[C@H]1Oc2ncc(C#CC(C)(C)O)cc2C(=O)N([C@@H](C)CO)C[C@@H]1C	-14.5	·	·	·	4.1	·
O=C(Cc1ccccn1)N[C@@H]1CC[C@H](CCn2cc(-c3ccccc3)nn2)O[C@@H]1CO	1.4	4.0	·	·	1.4	·
Cc1ccn2cc(-c3ccc(Br)cc3)nc2c1	62.0*	1.1	12.9	-19.1	-64.9	19.1
Cc1cc(C2=NNC(=NC3CC3)SC2)c(C)n1-c1ccccc1F	93.7*	102.1*	-32.9	-98.0	·	98.7*
SMILES	EWS-Fli inh	PAX8 inh HTS	Wnt act	MITF act	esBAF inh	MITF TRPM1 inh
CN(C)C(=O)C[C@H]1C[C@H]2c3cc(NS(C)(=O)=O)ccc3O[C@H]2[C@H](CO)O1	-6.0	-26.0	·	·	3.1	·
O=C(C[C@@H]1CC[C@@H]2[C@H](COC[C@H](O)CN2S(=O)(=O)c2cccc(Cl)c2)O1)Nc1ccc(-c2ccccc2)cc1	-2.5	93.7*	·	·	13.7	·
O=C(Nc1nc2ccc(Cl)cc2s1)c1ccc(Br)o1	·	·	10.2	59.0	61.8*	-56.7
O=C(C1CCC1)N1CC(=O)N2[C@H](C1)[C@H](c1ccc(C#Cc3cccc(F)c3)cc1)[C@@H]2CO	-1.9	81.3*	·	·	·	·
Cc1ccc(NC(=O)c2ccc3nc[nH]c3c2)nc1	-66.1	-144.5	26.0	27.6	·	-23.6
Cc1ccc(Cl)cc1N1CCN(C(=O)c2noc(C(C)C)c2[N+](=O)[O-])CC1	56.2*	118.9*	-1.1	-5.2	-8.1	8.1
CN(C)CC(=O)N[C@@H]1CC[C@H](CCNC(=O)C2CCCC2)O[C@H]1CO	-4.0	1.4	·	·	1.1	·
COCC(=O)Nc1ccc2c(c1)[C@@H]1C[C@H](CC(=O)NC3CCCCC3)O[C@H](CO)[C@@H]1O2	-4.0	-10.3	·	·	0.7	·
O=C(C1CCCC1)N1CC(=O)N2[C@@H](CO)[C@H](c3ccc(C#Cc4cccc(F)c4)cc3)[C@@H]2C1	-5.7	·	·	·	·	·
COc1ccc2cc(CCNC(=O)c3ccco3)c(=O)[nH]c2c1	·	-164.5	34.0*	53.5	36.9	-50.5
CC1CCC(C(C)C)C(OC(=O)Cn2c(-c3ccccc3)[n+](C)c3ccccc32)C1 (centres undefined)	13.8	81.3*	-2.3	-86.2	·	86.6*
CC1CCCCC1NC(=S)Nc1ccc(SC(F)F)cc1 (centres undefined)	·	·	·	40.1	25.6	-32.8
CCC(=O)Nc1ccc2nc(C3CC3)n(Cc3ccc(C(C)(C)C)cc3)c(=O)c2c1	-11.3	-102.3	18.8	67.4	3.4	-60.8
COc1ccc(S(=O)(=O)Nc2ccc3c(c2)C(=O)N([C@@H](C)CO)C[C@@H](C)[C@@H](CN(C)C(=O)CCC(F)(F)F)OCCCC[C@@H](C)O3)cc1	6.3	8.3	·	·	7.3	·
COc1ccccc1-c1cn(CC[C@@H]2CC[C@@H](NC(=O)C3CCOCC3)[C@@H](CO)O2)nn1	7.0	9.4	·	·	2.7	·
CN(C)CCCN(C(=O)CCc1ccccc1)c1nc2ccc(Br)cc2s1	35.4	10.7	-3.2	-87.3	-8.8	87.3*
CCNC(=O)CSc1nnc(CN2CCCCCC2=O)n1-c1ccccn1	-4.5	-5.1	-0.8	14.6	·	-17.9
O=C([C@@H]1[C@@H](CO)[C@@H]2Cn3c(ccc(C4=CCCC4)c3=O)[C@@H]2N1CC1CC1)N1CCCCC1	4.9	-6.1	·	·	3.9	·
C[C@@H]1CN([C@@H](C)CO)C(=O)c2cccc(NS(C)(=O)=O)c2O[C@@H]1CN(C)S(=O)(=O)c1ccccc1	2.1	·	·	·	-3.5	·
CO[C@H]1CN(C)C(=O)c2ccc(NC(=O)C3CCC3)cc2OC[C@H](C)N(C(=O)CN(C)C)C[C@@H]1C	·	1.2	·	·	·	·
CN(C)C(=O)C[C@H]1C[C@@H]2c3cc(NC(=O)Nc4ccc(C(F)(F)F)cc4)ccc3O[C@@H]2[C@@H](CO)O1	3.9	·	·	·	2.4	·
